JMJD2A Tudor = qHTS Assay for Inhibitors of JMJD2A-Tudor Domain | Lysine-specific demethylase 4A (Homo sapiens), O75164 | AlphaScreen JMJD2A-Tudor / H3K4me3 peptide binding | Potency, µM (top dose mostly 114 µM), actives largely listed as inhibitors | 4.4% of 390,000 active; also: nearly all actives have a fitted effect of over 50% in size
BAZ2B inh = qHTS Assay for Inhibitors of BAZ2B | Bromodomain adjacent to zinc finger domain protein 2B (Homo sapiens), Q9UIF8 | AlphaScreen BAZ2B-H3K14Ac peptide displacement | Potency, µM (highest dose often 114 µM), hits mostly inhibitors | 4.4% of 360,000 active | AID 504333, 2011; also: nearly all actives have a fitted effect of over 60% in size
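BAZ2B 50 nM plus b-H3(5-23)K14Ac 50 nM, PBS pH 7.4/0.01% Tween-20, 30 min RT; compound added (max 110 uM), 30 min RT; streptavidin donor/Ni-chelate acceptor beads 10 ug/mL final, 20 min dark; AlphaScreen read.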
PI5P4K alpha inh = qHTS for Inhibitors of phosphatidylinositol 5-phosphate 4-kinase (PI5P4K); Phosphatidylinositol 5-phosphate 4-kinase type-2 alpha (Homo sapiens), P48426; AID 652105, 2013; PI5P4Kalpha enzyme, ADP-Glo luminescence, 60 min; hits give low values; max response, %; 1.2% of 330,000 active; active = max response of -50% or lower; inconclusive = between -30% and -50%; inactive = -30% or higher; also: value at the top dose of about 77 µM
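PI5P4Kalpha ADP-Glo assay; 5 microM ATP final; 60 min RT reaction; HEPES pH 7.4/EGTA/CHAPS, 5% DMSO; controls lacking substrate or enzyme; luminescent end-point.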
PLK1 PBD block = qHTS for Inhibitors of PLK1-PDB (polo-like kinase 1 - polo-box domain): Primary Screen; Plk1 PBD binding of FITC phosphopeptide, fluorescence polarization; Potency, µM, hits mostly inhibitors; 2.8% of 360,000 active; AID 720504, 2013; also: series mostly up to about 57 µM; nearly all actives have a fitted effect of over 65% in size
Target sequence (P53350 whole entry, looked up, the tested form may be a part): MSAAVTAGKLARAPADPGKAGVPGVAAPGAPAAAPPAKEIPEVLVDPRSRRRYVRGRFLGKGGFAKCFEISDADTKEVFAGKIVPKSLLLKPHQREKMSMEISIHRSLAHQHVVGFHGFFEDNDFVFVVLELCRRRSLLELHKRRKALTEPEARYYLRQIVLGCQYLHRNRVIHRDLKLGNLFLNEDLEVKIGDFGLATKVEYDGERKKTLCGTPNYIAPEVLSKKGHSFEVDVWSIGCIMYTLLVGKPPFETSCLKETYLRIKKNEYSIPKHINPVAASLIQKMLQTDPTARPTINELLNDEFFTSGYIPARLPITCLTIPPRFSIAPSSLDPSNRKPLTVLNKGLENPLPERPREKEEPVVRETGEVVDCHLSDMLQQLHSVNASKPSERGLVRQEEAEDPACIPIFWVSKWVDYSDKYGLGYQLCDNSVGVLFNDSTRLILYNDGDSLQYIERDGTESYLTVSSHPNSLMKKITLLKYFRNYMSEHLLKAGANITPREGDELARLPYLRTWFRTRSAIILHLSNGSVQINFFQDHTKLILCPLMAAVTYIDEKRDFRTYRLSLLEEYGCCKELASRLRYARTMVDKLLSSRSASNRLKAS
G9a inh-1 = qHTS Assay for Inhibitors of Histone Lysine Methyltransferase G9a; Potency, µM (series often up to 102 µM), actives largely listed as inhibitors; 8.8% of 350,000 active; Histone-lysine N-methyltransferase EHMT2 (Homo sapiens), Q96KQ7; G9a H3K9 monomethylation, AlphaScreen, 2 h; AID 504332, 2011; also: nearly all actives have a fitted effect of over 75% in size
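Using a bead-based AlphaScreen, monomethylated H3K9 product from 2 h room-temperature reactions (G9a 20 nM, peptide 500 nM, SAM 20 uM) was detected with 0.5 ug/mL rabbit anti-H3K9me1 antibody.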
HP1b chromo inh = HTS for Inhibitors of HP1-beta Chromodomain Interactions with Methylated Histone Tails. Potency, µM (top dose mostly 114 µM), hits mostly inhibitors. Chromobox protein homolog 1 (Homo sapiens), P83916. 0.56% of 390,000 active. AlphaScreen HP1-beta / biotin-H3K9me3 peptide binding; also: nearly all actives have a fitted effect of over 70% in size
Target sequence (P83916 whole entry, looked up): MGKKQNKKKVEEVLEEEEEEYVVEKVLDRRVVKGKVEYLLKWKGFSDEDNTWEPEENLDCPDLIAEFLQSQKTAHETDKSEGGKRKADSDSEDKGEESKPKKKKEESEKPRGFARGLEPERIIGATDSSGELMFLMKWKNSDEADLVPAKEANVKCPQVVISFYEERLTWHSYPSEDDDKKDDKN
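HP1-beta protein (50 nM final) preincubated 30 min at room temperature with biotinylated H3(1-18)K9me3 peptide (50 nM) in PBS pH 7.4, 0.01% Tween-20, then compound added for 30 min. AlphaScreen streptavidin donor/nickel chelate acceptor beads (10 ug/mL final), 30 min dark, luminescence read.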
JMJD2E inh-1 = Inhibitors of Human Jumonji Domain Containing 2E (JMJD2E): 8HQs - Round 1; AID 493212, 2011; Potency, µM (series often up to 57 µM), actives largely listed as inhibitors; shares compounds with BAZ2B inh; JMJD2E demethylase, FDH-coupled NADH fluorescence; 89% of 130 active
ME-1 growth = qHTS Assay for Compounds Blocking the Interaction Between CBF-beta and RUNX1 for the Treatment of Acute Myeloid Leukemia: ME-1 cellular proliferation; 20% of 140 active; ME-1 cell proliferation, ATP luminescence, 48 h; Potency, µM (doses to about 56.1 µM), actives largely listed as inhibitors; shares compounds with BAZ2B inh
JMJD2E inh-2 = Confirmation qHTS Assay for Inhibitors of Human Jumonji Domain Containing 2E (JMJD2E); Potency, µM (titrated, usually from 56.8 µM), actives largely listed as inhibitors; Recombinant JMJD2E, FDH-coupled NADH fluorescence (FDH is formaldehyde dehydrogenase); 93% of 140 active; shares compounds with JMJD2A Tudor
FDH inh = Counterscreen for JMJD2E Inhibitors: qHTS Assay for Inhibitors of Formaldehyde Dehydrogenase (FDH); 10% of 140 active; FDH enzyme assay, NADH fluorescence kinetic; shares compounds with JMJD2A Tudor; Potency, µM (titrated, usually from 56.7 µM), usual class: inhibitors
G9a inh-2 = qHTS Assay for Inhibitors of Histone Lysine Methyltransferase G9a: Hit Confirmation. shares compounds with JMJD2A Tudor. G9a H3K9 monomethylation, AlphaScreen, 2 h. Potency, µM, actives largely listed as inhibitors. AID 588344, 2011. 89% of 370 active; also: nearly all actives have a fitted effect of over 65% in size
A number is an active result; 0 = inactive; ? = inconclusive; - = no result shown; ! = repeats disagree; [ ] = remark or other dose. Hits are enriched below; roughly 12% of the tested compounds scored in any of these assays. Unless noted, calls follow the shape of the dose curve; as a rule, active = well fitted curve in the direction sought with a large enough effect; inconclusive = small, poorly fitted or top-dose-only effect, or another doubt; inactive = no such curve, though single readings can be large; an effect the other way counts as inactive or inconclusive.

SMILES | JMJD2A Tudor | BAZ2B inh | PI5P4K alpha inh | PLK1 PBD block | G9a inh-1 | HP1b chromo inh | ME-1 growth | others
O=C(Nc1cc(C(F)(F)F)cc(C(F)(F)F)c1)c1cccn(Cc2ccccc2Cl)c1=O | 0 | 0 | - | - | 0 | 0 | -
CN1CCN(c2csc3ccc(F)cc3c2=O)CC1 | 0 | 0 | - | - | 0 | 0 | -
CC(C)C[C@H]1C(=O)N2CCCC2[C@]2(O)O[C@](NC(=O)[C@@H]3C=C4c5cccc6[nH]cc(c56)CC4N(C)C3)(C(C)C)C(=O)N12 (some centres undefined) | ? | ? | ? | 0 | 40µM | 0 | ?
CC(C)(O)[C@@H]1C2OC(=O)[C@@H]1[C@]1(O)C[C@H]3O[C@]34C(=O)O[C@H]2[C@]14C (tested in a mixture with another compound) | - | - | - | - | 0 | - | -
CN(N=O)c1ccc(O)c(O)c1 | - | - | - | - | 0.5µM | - | 0
NC(Cc1cc(O)c(O)cc1O)C(=O)O (centres undefined) | - | 0.89µM | - | - | 0.45µM | - | 0
S=C=S | - | - | - | - | 0 | - | -
COc1ccc(-n2nnnc2C(c2ccccc2OC(F)(F)F)N2CCC3(CC2)C(=O)NCN3c2ccccc2)cc1 (centres undefined) | - | - | 0 | 0 | - | - | -
O[C@@H]1CCCN2C[C@@H](O)[C@@H](O)C12 (some centres undefined) | - | - | - | - | 0 | - | -
NCCc1cc(O)c(O)cc1O | 10µM | - | -76 | 15µM | 0[2.33 µM] | 28µM | ?
C=CCN(CC(=O)c1sc(C(=O)OCC)nc1C)c1cccc(Br)c1 | ? | - | 0 | 0 | - | 0 | -
Cn1nc(-c2ccc(C(=O)Nc3ccc(OC(F)(F)F)cc3)cc2)c2ccccc2c1=O | 0 | 0 | - | - | 0 | 0 | -
C[C@@H]1C(=O)O[C@H]2CC34[C@H]5C[C@@H](C(C)(C)C)[C@]36[C@@H](OC(=O)[C@@H]6O)O[C@@]4(C(=O)O5)[C@]21O (some centres undefined) | 0 | 0 | 0 | 0 | 0[12.7 µM] | 0 | -
COc1ccccc1CCNCc1cccc(C(F)(F)F)c1 | 0 | 0 | 0 | 0 | 70.8µM | 0 | -
CN1CC[C@]2(C)c3cc(O)ccc3N(C)[C@@H]12 | - | - | - | - | 8.9µM | - | - | JMJD2E inh-2=10µM;FDH inh=?
O=C(O)c1ccc(O)c2ncc(N3CCNCC3)cc12 | - | - | - | - | - | - | - | JMJD2E inh-1=4.1µM;JMJD2E inh-2=?;FDH inh=0
CC(C)[C@H]1C(=O)N2CCC[C@H]2[C@]2(O)O[C@](NC(=O)[C@@H]3C=C4c5cccc6[nH]cc(c56)C[C@H]4N(C)C3)(C(C)C)C(=O)N12 | 0 | ? | 0 | ? | 10µM | 0 | 0
CCOP(=O)(OCC)O/C(=C/Cl)c1ccc(Cl)cc1Cl | - | - | - | - | 0[12.7 µM] | - | -
CCC(=O)N1CC(=O)Nc2ccc(C)cc2C1c1ccc(F)cc1 (centres undefined) | 0 | 0 | - | - | 0 | 0 | -
CCOC(=O)c1ncc2[nH]c3ccc(OCc4ccccc4)cc3c2c1COC | - | - | - | - | 0 | - | -
O=C1C=CC(=O)c2c(O)cccc21 | - | - | - | - | ? | - | 22µM
Cc1ccccc1-n1nc(C)c2c1NC(=O)CSC2c1ccccc1C(F)(F)F (centres undefined) | 0 | 0 | - | - | 0 | 0 | -
COc1ccc(C[C@H]2c3cc(OC)c(OC)cc3CCN2C)cc1OC | - | - | - | - | 0[21.5 µM] | - | -
O=C(OCC(=O)c1ccc([N+](=O)[O-])cc1)/C(=C\c1ccc(Cl)cc1)NC(=O)c1ccccc1 | 0 | 0 | - | 0 | ? | 0 | -
COc1ccc(OCC(=O)N2CCN(Cc3ccc(SC)cc3)CC2)cc1 | 2.5µM | 50µM! | 0 | ? | 2.2µM | ? | - | G9a inh-2=32
SMILES | JMJD2A Tudor | BAZ2B inh | PI5P4K alpha inh | PLK1 PBD block | G9a inh-1 | HP1b chromo inh | ME-1 growth | others
Cc1ccccc1C(=O)Nc1sc2c(c1C(=O)O)CCC(C(C)(C)C)C2 (centres undefined) | 0 | ? | - | - | 10µM | 0 | -
OCCN(CCO)CCO | - | - | - | - | 0 | - | -
O=C(O)CCCCC1SCC2NC(=O)NC21 (centres undefined) | 11µM | 0.79µM | 0 | 0 | 7.9µM! | ? | 0
CC[n+]1c(-c2ccccc2)c2cc(N)ccc2c2ccc(N)cc21 | ? | - | 0 | 0 | 13µM | ? | 10µM
CN1Cc2ccccc2[C@@H]2c3cccc4[nH]cc(c34)C[C@H]21 | - | - | - | - | 13µM | - | 11µM
O=c1[nH]c(=S)[nH]c(O)c1/C=C1/C=c2ccccc2=N1 | ? | ? | ? | 1.3µM | - | 0 | -
CCCN1CCCC(c2cccc(O)c2)C1 (centres undefined) | - | - | - | - | 0[12.7 µM] | - | -
CCOC(=O)CCCCCNC(=O)c1c(O)[nH]c(=O)[nH]c1=O | 79µM | - | 0 | 0 | - | 0 | -
Cn1c(CNC(=O)c2ccco2)nnc1SCC(=O)N1c2ccccc2Sc2ccccc21 | 0 | 0 | 0 | 0 | ? | 0 | - | G9a inh-2=1

Source: PubChem BioAssay
